tested on: XIP peptide (Xip251-270); assay: compounds binding XIP fragment 251-270 – biochemical, small-molecule microarray, fluorescence 635/667 nm, 0.5 µg/mL protein, primary screen (AID 1183); conditions: fluorescence 635 nm, higher = more signal

Q: With `C#CCCCON=C1C[C@@H](O)[C@@H](O)[C@@H]2[C@@H]3C(=O)N([C@@H](C)c4ccccc4)C(=O)[C@@H]3CC[C@@H]12` as the compound, how does the composite z-score read?
A: Its composite z-score is -0.125.

Q: With `COc1cccc([C@H]2Oc3ccc(OC)cc3C(=NO[C@@H](C)c3cc(-c4c(C)cc(C)cc4C)no3)[C@@H]2O)c1` as the compound, how does the composite z-score read?
A: Its composite z-score is 0.0817.

Q: With `CO[C@@H]1COC(=O)[C@H](COCc2ccccc2)NC(=O)CC=C[C@@H](C)[C@H](OC)COC(=O)[C@@H](C)NC(=O)CC=C[C@H]1C` as the compound, how does the composite z-score read?
A: Its composite z-score is 0.261.

Q: Which composite z-score does the source give for `CC(=O)OC[C@H]1O[C@H](CC=NOCC[C@@H]2C=C[C@H](OC(C)=O)[C@@H](COC(C)=O)O2)C=C[C@@H]1OC(C)=O` here?
A: The composite z-score was 0.677.

Q: Which composite z-score does the source give for `CCN(CC)CC(O)CN1CCCCc2nc(C)c(C)cc21` (stereo not drawn) here?
A: Its composite z-score is -0.136.

Q: With `CC(=O)OC[C@H]1O[C@H](CCON=C(C)C)C=C[C@@H]1OC(C)=O` as the compound, how does the composite z-score read?
A: Its composite z-score is 0.0795.

Q: For `CCOC(=O)[C@H](Cc1ccccc1)NC(=O)CCC1CC(OC(=O)NCCc2ccc(F)cc2)CC2(CCCC(COC(=O)NCCOc3ccccc3)O2)O1` (stereo partly drawn), which composite z-score is on record?
A: The composite z-score was 0.401.

Q: For `COC(=O)[C@@H]1CC[C@H](C)[C@@H](c2ccc(C)cc2)N1C(=O)c1ccc(C=NO[C@@H](C)c2cc(-c3c(C)cc(C)cc3C)no2)cc1`, which composite z-score is on record?
A: The composite z-score was 0.511.

Q: How did the composite z-score turn out when `CCCC[C@H]1CN2[C@@H](CC[C@@H](C)[C@@H]2c2ccc(Br)cc2)C(=O)O1` was run?
A: The composite z-score was 0.476.

Q: For `C=CC[C@@H]1C=CC(ON=C(C)C)[C@@H](CO)O1` (stereo partly drawn), which composite z-score is on record?
A: Its composite z-score is -0.0372.

Q: `CCOC(=O)[C@H](Cc1ccccc1)NC(=O)CCC1CC(OC(=O)NCc2ccc3c(c2)OCO3)CC2(CCCC(COC(=O)NCCc3ccc(Cl)cc3)O2)O1` (stereo partly drawn) was tested. Which composite z-score did it give?
A: The composite z-score was 0.563.

Q: Which composite z-score does the source give for `CCN1C(=O)[C@H]2[C@H]3[C@H](O)[C@H](O)CC(=NOCC(C)C)[C@H]3CC[C@H]2C1=O` here?
A: The composite z-score was -0.122.

Q: With `CON=C[C@@H](OC)[C@H](C)C=CCC(=O)OC` as the compound, how does the composite z-score read?
A: Its composite z-score is -0.499.

Q: How did the composite z-score turn out when `CC(CCN1CCc2nc(-c3ccccc3)c(-c3ccccc3)cc2C1)=NO[C@H](C)c1cn([C@H](CO)Cc2ccccc2)nn1` was run?
A: Its composite z-score is 0.529.

Q: Which composite z-score does the source give for `CCOC(=O)[C@H](Cc1ccccc1)NC(=O)CCC1CC(OC(=O)NCc2cccc3ccccc23)CC2(CCCC(COC(=O)NCCOc3ccccc3)O2)O1` (stereo partly drawn) here?
A: The composite z-score was 0.512.

Q: For `CC(=O)OC[C@H]1O[C@H](CC=NO[C@@H](C)c2cn([C@H](CO)Cc3ccccc3)nn2)C=C[C@@H]1OC(C)=O`, which composite z-score is on record?
A: The composite z-score was 0.361.

Q: `COc1ccc(OC[C@H]2CN3[C@@H](CC[C@@H](C)[C@@H]3c3ccc(Br)cc3)C(=O)O2)cc1` was tested. Which composite z-score did it give?
A: The composite z-score was 0.61.

Q: Which composite z-score does the source give for `CCc1cc2c(nc1CC)CCN(CCC(C)=NOCC[C@@H]1C=C[C@H](OC(C)=O)[C@@H](COC(C)=O)O1)C2` here?
A: The composite z-score was 0.45.

Q: Which composite z-score does the source give for `CO[C@H]1COC(=O)CC=C[C@H](C)[C@H](OC)COC(=O)[C@@H](C)NC(=O)CC=C[C@@H]1C` here?
A: The composite z-score was 0.356.

Q: With `Cc1cc2c(nc1C)CCCCN2CC(O)CN1CCCc2nc(-c3ccc(Br)cc3)ccc21` (stereo not drawn) as the compound, how does the composite z-score read?
A: The composite z-score was 0.0985.

Q: How did the composite z-score turn out when `CC(CCN1CCCc2nc(C)c(C)cc21)=NO[C@H](C)c1cn([C@@H]2COC[C@H]2O)nn1` was run?
A: Its composite z-score is 0.588.

Q: Which composite z-score does the source give for `Cc1ccc(C(C)C)n1C(=O)OC(C)(C)C` here?
A: Its composite z-score is -0.0079.

Q: How did the composite z-score turn out when `COC(=O)[C@@H]1CC[C@H](C)[C@@H](c2ccc(Br)cc2)N1C(=O)C(F)(F)F` was run?
A: The composite z-score was -0.635.

Q: With `O=C1[C@H]2[C@H]3[C@H](O)[C@H](O)CC(=NOCc4ccccc4)[C@@H]3CC[C@H]2C(=O)N1c1cccc(Oc2ccccc2)c1` as the compound, how does the composite z-score read?
A: The composite z-score was 0.123.

Q: How did the composite z-score turn out when `CCCNC(=O)OC[C@H]1O[C@H](CCON=C2C[C@@H](O)[C@@H](O)[C@@H]3[C@@H]4C(=O)N(CC)C(=O)[C@@H]4CC[C@@H]23)C=C[C@@H]1Oc1ccc(OC)cc1` was run?
A: The composite z-score was 0.696.

Q: For `COc1cccc([C@H](O)Cn2cc(-c3ccc(CON=C(C)C)cc3)nn2)c1`, which composite z-score is on record?
A: The composite z-score was -0.851.

Q: Which composite z-score does the source give for `COC(=O)[C@@H]1CC[C@H](C)[C@@H](c2ccc(Br)cc2)N1` here?
A: Its composite z-score is -0.381.

Q: With `COc1ccc(O[C@H]2C=C[C@@H](c3ccccc3)O[C@@H]2CON=C2c3cc(OC)ccc3O[C@H](c3cccc(OC)c3)[C@H]2O)cc1` as the compound, how does the composite z-score read?
A: Its composite z-score is -0.338.

Q: How did the composite z-score turn out when `C[C@@H]1CC[C@@H](C(=O)O)N[C@H]1c1cccc(N2CCOCC2)c1` was run?
A: Its composite z-score is -0.135.

Q: With `COc1ccc2c(c1)O[C@@H](c1cccc(C(F)(F)F)c1)[C@H](O)C2=O` as the compound, how does the composite z-score read?
A: Its composite z-score is -0.233.

Q: `CC(=O)OC[C@H]1O[C@H](C#CCCc2ccccc2)C=C[C@@H]1OC(C)=O` was tested. Which composite z-score did it give?
A: The composite z-score was 0.758.

Q: With `CN1CCc2nc(-c3ccccc3)c(-c3ccccc3)cc2C1` as the compound, how does the composite z-score read?
A: Its composite z-score is 0.0309.

Q: With `CC(CCC(=O)OC[C@H]1O[C@H](C#Cc2ccccc2)C=C[C@@H]1Oc1ccc(C)cc1)=NOC[C@@H](C)[C@H](OCc1ccccc1)C(C)C` as the compound, how does the composite z-score read?
A: Its composite z-score is -0.693.
